Positions count from the first letter of the chain named.

The text below walks through data of publication PMC8384837, “Expanding the binding specificity for RNA recognition by a PUF domain”.

Experiment in all cases: yeast three-hybrid, YBZ-1, SC-Leu-His + 0.5 mM 3-AT, 4 days
What all share (details): tags: N-Gal4 AD-HA kept; label: inside an RPR1-promoter hybrid RNA with tandem MS2 sites; ssRNA

Test [1] has as its target PUM1 PUF domain R7-LNR (Homo sapiens, UniProt Q14671 828-1176, S1079L;E1083R). Put shortly: (§1)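 Matching RNA elements and Pumilio-1 PUF domain libraries, randomized at the three base-contacting residues of every repeat, were co-expressed from a centromeric plasmid in strain YBZ-1 (LexA–MS2 coat fusion, HIS3 reporter). The repeat regions were PCR-amplified and Illumina-sequenced from cells grown four days on SC-Leu (input) or SC-Leu-His + 0.5 mM 3-AT (selection). The interaction score is the log change in variant frequency from input to selection. It is computed in log2, with a pseudocount of 1 for absent variants.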

The target of test [2] is PUM1 PUF domain R1-KDS (Homo sapiens, UniProt Q14671 828-1176, S863K;R864D;Q867S). Put shortly:
as §1

Test [3] concerns the target PUM1 PUF domain R4-PFK (Homo sapiens, UniProt Q14671 828-1176, N971P;H972F;Q975K). Put shortly:
as §1

For test [4], the target named is PUM1 PUF domain R4-APR (Homo sapiens, UniProt Q14671 828-1176, N971A;H972P;Q975R). Put shortly: as §1
PUM1 PUF domain R4-APR, sequence (Q14671 828-1176 N971A/H972P/Q975R): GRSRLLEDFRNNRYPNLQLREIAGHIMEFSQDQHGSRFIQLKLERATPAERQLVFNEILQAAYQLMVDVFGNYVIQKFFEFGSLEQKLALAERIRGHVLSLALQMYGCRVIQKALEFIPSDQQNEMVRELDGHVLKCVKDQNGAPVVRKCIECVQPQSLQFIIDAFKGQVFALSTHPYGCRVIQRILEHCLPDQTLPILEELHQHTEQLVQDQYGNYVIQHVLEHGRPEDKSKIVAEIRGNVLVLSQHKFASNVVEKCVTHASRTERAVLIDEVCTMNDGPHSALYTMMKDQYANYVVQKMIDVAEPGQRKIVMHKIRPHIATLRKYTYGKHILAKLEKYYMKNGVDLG
Test [5] has as its target PUM1 PUF domain R3-CRT (Homo sapiens, UniProt Q14671 828-1176, Q939T). In short, it runs like this:
as §1

In test [6] the target is T1, PUM1 PUF domain R6-GFG (Homo sapiens, UniProt Q14671 828-1176, N1043G;Y1044F;Q1047G).
T1 sequence: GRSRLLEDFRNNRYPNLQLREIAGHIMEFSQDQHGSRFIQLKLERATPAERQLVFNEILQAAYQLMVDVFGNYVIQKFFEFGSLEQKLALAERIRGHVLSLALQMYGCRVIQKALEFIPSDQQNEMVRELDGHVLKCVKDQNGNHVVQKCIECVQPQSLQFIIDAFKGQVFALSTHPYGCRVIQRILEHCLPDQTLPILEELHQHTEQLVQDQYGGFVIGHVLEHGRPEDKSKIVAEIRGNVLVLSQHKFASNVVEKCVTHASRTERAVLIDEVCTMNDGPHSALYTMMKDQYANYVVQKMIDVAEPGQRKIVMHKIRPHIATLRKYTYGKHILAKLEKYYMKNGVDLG
Put shortly: as §1

In test [7] the target is PUM1 PUF domain R3-GRD (Homo sapiens, UniProt Q14671 828-1176, C935G;Q939D). Put shortly: as §1
PUM1 PUF domain R3-GRD, sequence (Q14671 828-1176 C935G/Q939D): as the sequence (Q14671 828-1176 N971A/H972P/Q975R) above, with C108G, Q112D, A144N, P145H, R148Q counted along it
Test [8] concerns the target PUM1 PUF domain R3-LWE (Homo sapiens, UniProt Q14671 828-1176, C935L;R936W;Q939E). Put shortly:
as §1

The target in test [9] is PUM1 PUF domain R5-MPR (Homo sapiens, UniProt Q14671 828-1176, C1007M;R1008P;Q1011R). Put shortly: as §1
PUM1 PUF domain R5-MPR, sequence (Q14671 828-1176 C1007M/R1008P/Q1011R): as the sequence (Q14671 828-1176 N971A/H972P/Q975R) above, with A144N, P145H, R148Q, C180M, R181P, Q184R counted along it
Test [10] addresses PUM1 PUF domain R8-RWD (Homo sapiens, UniProt Q14671 828-1176, N1122R;Y1123W;Q1126D). Put shortly: as §1
Test [11] concerns the target PUM1 PUF domain R1-KHR (Homo sapiens, UniProt Q14671 828-1176, S863K;R864H;Q867R). Put shortly: as §1
The target of test [12] is PUM1 PUF domain R1-VYR (Homo sapiens, UniProt Q14671 828-1176, S863V;R864Y;Q867R). In short, it runs like this:
as §1

In test [13] the target is PUM1 PUF domain R4-PHK (Homo sapiens, UniProt Q14671 828-1176, N971P;Q975K). In short, it runs like this:
as §1

Test [14] deals with PUM1 PUF domain R8-KHG (Homo sapiens, UniProt Q14671 828-1176, N1122K;Y1123H;Q1126G). In short, it runs like this: as §1
Test [15] concerns the target T2, PUM1 PUF domain R6-SRE (Homo sapiens, UniProt Q14671 828-1176, N1043S;Y1044R;Q1047E).
T2 sequence: T1 sequence with G216S, F217R, G220E
Put shortly:
as §1

In test [16] the target is PUM1 PUF domain R5-RQI (Homo sapiens, UniProt Q14671 828-1176, C1007R;R1008Q;Q1011I). Put shortly:
as §1

The target of test [17] is PUM1 PUF domain R5-KAE (Homo sapiens, UniProt Q14671 828-1176, C1007K;R1008A;Q1011E). In short, it runs like this:
as §1

Test [18] deals with PUM1 PUF domain R3-EWC (Homo sapiens, UniProt Q14671 828-1176, C935E;R936W;Q939C). Put shortly:
as §1

For test [19], the target named is PUM1 PUF domain R3-RER (Homo sapiens, UniProt Q14671 828-1176, C935R;R936E;Q939R). Put shortly: as §1
PUM1 PUF domain R3-RER, sequence (Q14671 828-1176 C935R/R936E/Q939R): as the sequence (Q14671 828-1176 N971A/H972P/Q975R) above, with C108R, R109E, Q112R, A144N, P145H, R148Q counted along it
The target of test [20] is PUM1 PUF domain R2-NRD (Homo sapiens, UniProt Q14671 828-1176, Y900R;Q903D). Put shortly:
as §1

PUM1 PUF domain R3-LWE, sequence (Q14671 828-1176 C935L/R936W/Q939E): as the sequence (Q14671 828-1176 N971A/H972P/Q975R) above, with C108L, R109W, Q112E, A144N, P145H, R148Q counted along it
PUM1 PUF domain R3-CRT, sequence (Q14671 828-1176 Q939T): as the sequence (Q14671 828-1176 N971A/H972P/Q975R) above, with Q112T, A144N, P145H, R148Q counted along it
PUM1 PUF domain R4-PFK, sequence (Q14671 828-1176 N971P/H972F/Q975K): as the sequence (Q14671 828-1176 N971A/H972P/Q975R) above, with A144P, P145F, R148K counted along it
PUM1 PUF domain R8-RWD, sequence (Q14671 828-1176 N1122R/Y1123W/Q1126D): as the sequence (Q14671 828-1176 N971A/H972P/Q975R) above, with A144N, P145H, R148Q, N295R, Y296W, Q299D counted along it
PUM1 PUF domain R1-KDS, sequence (Q14671 828-1176 S863K/R864D/Q867S): as the sequence (Q14671 828-1176 N971A/H972P/Q975R) above, with S36K, R37D, Q40S, A144N, P145H, R148Q counted along it
PUM1 PUF domain R5-KAE, sequence (Q14671 828-1176 C1007K/R1008A/Q1011E): as the sequence (Q14671 828-1176 N971A/H972P/Q975R) above, with A144N, P145H, R148Q, C180K, R181A, Q184E counted along it
PUM1 PUF domain R5-RQI, sequence (Q14671 828-1176 C1007R/R1008Q/Q1011I): as the sequence (Q14671 828-1176 N971A/H972P/Q975R) above, with A144N, P145H, R148Q, C180R, R181Q, Q184I counted along it
PUM1 PUF domain R4-PHK, sequence (Q14671 828-1176 N971P/Q975K): as the sequence (Q14671 828-1176 N971A/H972P/Q975R) above, with A144P, P145H, R148K counted along it

Regarding “GGCUAGAACUAGUGGAUCCCCCGGCGCCCGGCGGCUCGAGCCCGGGUAAGUCUAAAUAGUCUGCAUGCCGCCGGGCGCCAUGCCUGCAGGUCGACUCUAGAAAACAUG”, the binding signal in test [1] was 3.62 log2 enrichment (interaction score).

On to “GGCUAGAACUAGUGGAUCCCCCGGCGCCCGGCGGCUCGAGCCCGGGUAAGUGUAAAUGGUCUGCAUGCCGCCGGGCGCCAUGCCUGCAGGUCGACUCUAGAAAACAUG”, for which the binding signal in [2] was 2.77 log2 enrichment (interaction score).

Consider “GGCUAGAACUAGUGGAUCCCCCGGCGCCCGGCGGCUCGAGCCCGGGUAAGUGUAUAUAGUCUGCAUGCCGCCGGGCGCCAUGCCUGCAGGUCGACUCUAGAAAACAUG”, for which the binding signal was 6.46 log2 enrichment (interaction score) in [3] and 2.82 log2 enrichment (interaction score) in [4].

For “GGCUAGAACUAGUGGAUCCCCCGGCGCCCGGCGGCUCGAGCCCGGGUAAGUGUAAAUAGUCUGCAUGCCGCCGGGCGCCAUGCCUGCAGGUCGACUCUAGAAAACAUG”, the binding signal in [5] is 3.85 log2 enrichment (interaction score); in test [6] it was 3.55 log2 enrichment (interaction score); in test [7] it was 4.82 log2 enrichment (interaction score); in test [3], 4.17 log2 enrichment (interaction score); in test [8] it was 3.37 log2 enrichment (interaction score); in [9], 1.45 log2 enrichment (interaction score). In addition, in [10], the binding signal is 2.26 log2 enrichment (interaction score).

For the sequence “GGCUAGAACUAGUGGAUCCCCCGGCGCCCGGCGGCUCGAGCCCGGGUAAGUGUAAAUCGUCUGCAUGCCGCCGGGCGCCAUGCCUGCAGGUCGACUCUAGAAAACAUG”, the binding signal in test [11] is 5.17 log2 enrichment (interaction score); in test [12], 2.62 log2 enrichment (interaction score); in test [2] it was 2.96 log2 enrichment (interaction score).

Take “GGCUAGAACUAGUGGAUCCCCCGGCGCCCGGCGGCUCGAGCCCGGGUAAGUGUAAAUUGUCUGCAUGCCGCCGGGCGCCAUGCCUGCAGGUCGACUCUAGAAAACAUG”: the binding signal in [11] was 2.59 log2 enrichment (interaction score).

With “GGCUAGAACUAGUGGAUCCCCCGGCGCCCGGCGGCUCGAGCCCGGGUAAGUGUACAUAGUCUGCAUGCCGCCGGGCGCCAUGCCUGCAGGUCGACUCUAGAAAACAUG”, the binding signal in test [3] is 4.33 log2 enrichment (interaction score); in test [13], 3.9 log2 enrichment (interaction score); in test [4], 2.91 log2 enrichment (interaction score).

“GGCUAGAACUAGUGGAUCCCCCGGCGCCCGGCGGCUCGAGCCCGGGUAAGGGUAAAUAGUCUGCAUGCCGCCGGGCGCCAUGCCUGCAGGUCGACUCUAGAAAACAUG”: the binding signal in [14] is 3.34 log2 enrichment (interaction score).

As for “GGCUAGAACUAGUGGAUCCCCCGGCGCCCGGCGGCUCGAGCCCGGGUAAGUGGAAAUAGUCUGCAUGCCGCCGGGCGCCAUGCCUGCAGGUCGACUCUAGAAAACAUG”, in test [15], the binding signal was 5.64 log2 enrichment (interaction score).

Turning to “GGCUAGAACUAGUGGAUCCCCCGGCGCCCGGCGGCUCGAGCCCGGGUAAGCGUAAAUAGUCUGCAUGCCGCCGGGCGCCAUGCCUGCAGGUCGACUCUAGAAAACAUG”, the binding signal was 5.27 log2 enrichment (interaction score) in test [14] and 2.45 log2 enrichment (interaction score) in test [10].

Turning to “GGCUAGAACUAGUGGAUCCCCCGGCGCCCGGCGGCUCGAGCCCGGGUAAGUGUCAAUAGUCUGCAUGCCGCCGGGCGCCAUGCCUGCAGGUCGACUCUAGAAAACAUG”, the results for the binding signal in [16], in test [17] and in [9] were 2.06 log2 enrichment (interaction score), 3.8 log2 enrichment (interaction score) and 2.13 log2 enrichment (interaction score), respectively.

As to “GGCUAGAACUAGUGGAUCCCCCGGCGCCCGGCGGCUCGAGCCCGGGUAAGUGUAACUAGUCUGCAUGCCGCCGGGCGCCAUGCCUGCAGGUCGACUCUAGAAAACAUG”, in test [18], the binding signal was 4.45 log2 enrichment (interaction score).

“GGCUAGAACUAGUGGAUCCCCCGGCGCCCGGCGGCUCGAGCCCGGGUAAGUGUAAUUAGUCUGCAUGCCGCCGGGCGCCAUGCCUGCAGGUCGACUCUAGAAAACAUG”: the binding signal in [5] is 1.12 log2 enrichment (interaction score); in [7], 2.16 log2 enrichment (interaction score); in [8], 1.78 log2 enrichment (interaction score); in [19], 4.06 log2 enrichment (interaction score).

Take “GGCUAGAACUAGUGGAUCCCCCGGCGCCCGGCGGCUCGAGCCCGGGUAAGUGUAAAAAGUCUGCAUGCCGCCGGGCGCCAUGCCUGCAGGUCGACUCUAGAAAACAUG”: the binding signal in [20] was 3.12 log2 enrichment (interaction score).

Take “GGCUAGAACUAGUGGAUCCCCCGGCGCCCGGCGGCUCGAGCCCGGGUAAGUGUAAGUAGUCUGCAUGCCGCCGGGCGCCAUGCCUGCAGGUCGACUCUAGAAAACAUG”: the binding signal in test [5] is 1.54 log2 enrichment (interaction score); in test [7], 6.36 log2 enrichment (interaction score); in test [8], 5.48 log2 enrichment (interaction score).

Take “GGCUAGAACUAGUGGAUCCCCCGGCGCCCGGCGGCUCGAGCCCGGGUAAGUGUUAAUAGUCUGCAUGCCGCCGGGCGCCAUGCCUGCAGGUCGACUCUAGAAAACAUG”: the binding signal in test [16] is 4.62 log2 enrichment (interaction score); in test [17] it was 2.99 log2 enrichment (interaction score).
